Measured values reported in PubChem BioAssay (NCI).
This is part of a sample that, as a whole, favours compounds with a hit. Of some 79,000 tested, about 15% had one in any assay. Values without a mark were called inactive. Calls of active or inactive are those of the source. No stated cut-off is given here; in the data, active means growth inhibition above about 70%; inactive means the rest.

Key:
[1] = NCI Yeast Anticancer Drug Screen. Data for the rad50 strain (AID 155);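 further: 0% = growth of vehicle-only cultures of the same strain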; details: S. cerevisiae rad50 strain growth inhibition; at 50.0 µM; stronger effect = higher value
Procedure, shortened: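 DNA repair mutant yeast, compound exposure, growth read-out; inhibition is taken relative to vehicle.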

[2] = NCI Yeast Anticancer Drug Screen. Data for the mec2-1 strain (AID 157); details: S. cerevisiae mec2-1 strain, at 50.0 µM, stronger effect = higher value
Procedure, shortened: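 Readout is yeast growth inhibition, normalised to vehicle-treated controls, in the mec2-1 strain exposed to compound.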

[3] = NCI Yeast Anticancer Drug Screen. Data for the sgs1 mgt1 strain (AID 161);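 further: 0% = growth of cultures given vehicle only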; details: S. cerevisiae sgs1 mgt1 strain, at 50.0 µM, stronger effect = higher value
Procedure, shortened: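 This yeast growth screen uses a strain with defined DNA-repair lesions; compound-treated growth is compared with vehicle-treated growth.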

[4] = NCI Yeast Anticancer Drug Screen. Data for the cln2 rad14 strain (AID 165);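 further: 0% = growth equal to vehicle treated cultures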; details: S. cerevisiae cln2 rad14 strain, at 50.0 µM, stronger effect = higher value
Procedure, shortened: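 Relative to vehicle controls, growth inhibition of compound-treated cln2 rad14 yeast was recorded.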

[5] = NCI Yeast Anticancer Drug Screen. Data for the bub3 strain (AID 167); details: S. cerevisiae bub3 mutant strain, at 50.0 µM, stronger effect = higher value
Procedure, shortened: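 In this screen, a yeast mutant lacking normal mitotic checkpoint function is challenged with compound. Relative growth versus vehicle gives the inhibition value.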

[6] = NCI Yeast Anticancer Drug Screen. Data for the mlh1 rad18 strain (AID 175); details: S. cerevisiae mlh1 rad18 strain growth inhibition; at 50.0 µM; stronger effect = higher value
Procedure, shortened: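 Test agents were incubated with a yeast strain of defined genotype (DNA damage repair defect). Inhibition of growth was derived by comparison with vehicle-exposed cultures.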

SMILES	growth inhibition [1] [%]	growth inhibition [2]	growth inhibition [3]	growth inhibition [4]	growth inhibition [5]	growth inhibition [6]
Nc1nc2ccc([N+](=O)[O-])cc2s1	6.15	-6.45%	10.8%	-18.4%	-12.8%	-8.1%
CN(C)C(=O)OC1CCCCC1	-8.1	-9.4%	-18.8%	-18.7%	-19.6%	-12.6%
CCCCOCN(COCCCC)CC(C)(C)C	20.9	14.7%	-10.8%	14.7%	19.4%	19.3%
CC(=O)C(C(C)=O)[N+](=O)[O-].CC(=O)C(C(C)=O)[N+](=O)[O-].[Cu]	17.1	-2.95%	-6.75%	-40.5%	23.6%	10.6%
COC(=O)CCNC(=O)c1ccccc1	3.5	-1.6%	-4.75%	-5.75%	1.2%	-3.25%
O=C(O)c1c[nH]c2cc(OCc3ccc(Br)cc3)ccc2c1=O	13.8	0.65%	-1.85%	6.9%	2.5%	9.45%
COc1ccc(-c2oc3cc(OC)ccc3c(=O)c2O)cc1	22.5	25.4%	8.1%	-3.5%	-5.1%	8.25%
Cc1nc(C(=O)O)ccc1O	3.05	16%	-1.05%	-3.2%	0.45%	4%
CC(=O)OCC(OC(C)=O)C(OC(C)=O)c1cnn(-c2ccccc2)n1 (stereo unspecified)	12.6	-1.5%	2.5%	17.7%	24.6%	22%
CC(O)CC(C)(C)O (stereo unspecified)	28.1	13.1%	8.55%	9.9%	15.3%	4.2%
CCOC(=O)/C(O)=C(/C=NC(=S)c1ccncc1)C(=O)OCC	-28.2	-29.8%	-15.3%	-6.45%	-13.8%	-31%
COc1ccc(N=NC(=S)NNc2ccc(OC)cc2Oc2ccccc2)c(Oc2ccccc2)c1	12.5	-0.4%	29.4%	11.8%	-4.6%	3.35%
O=[N+]([O-])c1ccc(N/N=C(\Cc2ccccc2)c2ccccc2)c([N+](=O)[O-])c1	6.8	2.25%	6.2%	-20.3%	-5.75%	2.3%
COc1ccc(S(=O)(=O)/N=C(/C2CC3=CCC4C5CCC(=O)C5(C)CC(=O)C4C3(C)C2)N2CCCC2)cc1 (stereo unspecified)	5.75	4.9%	1.85%	-11.6%	-1.35%	-18%
Cc1ccccc1CN(C)CCCO	4.1	-13%	-16.8%	-16.1%	-3.85%	1.05%
COc1cc(-c2cc(OC)c(N)cc2Br)c(Br)cc1N	38.8	17.2%	60.6%	49.9%	54.4%	35.9%
O=C(COc1ccccc1)OC1CCCC1	17.6	-13.4%	-9.8%	-1.9%	-3.05%	4.55%
CCOC(=O)c1cn(CC)c2cc(-n3cccc3)c(F)cc2c1=O	46.6	27.6%	48.1%	39.5%	27%	49.9%
Cc1ccc(OC/C=N\N=C(N)N)cc1C	-7.9	16.4%	41.3%	-6%	8.3%	17.1%
Cc1cc(S(=O)(=O)Nc2nnc3c4ccccc4cnn23)c(S)cc1Cl	-38	-24.4%	-21%	2.7%	-15.8%	-31.6%
CC(C)Sc1nc2ccc(NC(=O)/C=C/C(=O)O)cc2s1	18.9	8.65%	4.95%	14.1%	13.7%	12.1%

SMILES	growth inhibition [1] [%]	growth inhibition [2]	growth inhibition [3]	growth inhibition [4]	growth inhibition [5]	growth inhibition [6]
NC(=O)c1ccc(NCC2=CC(=O)C=CC2=O)cc1	-9.85	3.25%	-5.05%	-2.6%	-17.9%	16.8%
O=C1NCC(C2CC2)(C2CC2)O1	8.85	-16.9%	-5.7%	-34%	8.7%	-21%
COc1cc(OC)cc(Oc2nc3ccc(C(F)(F)F)cc3nc2-c2ccccc2)c1	-33.1	-44.8%	-7.85%	-28.3%	-27.4%	-14.3%
COc1cc(C2N3CCCN2CC3)cc(OC)c1OC (stereo unspecified)	-3.75	0.35%	-21.6%	-3.5%	-7.75%	-2.55%
C=CCO[Si](C=C)(OCC=C)OCC=C	31.8	-10.9%	-5.35%	10.7%	9.6%	-3.95%
[N-]=[N+]=Nc1cc(=O)n(-c2ccccc2)c2ccccc12	-17.2	-22.7%	-24.6%	-2.8%	-3.75%	-22.3%
O=C(Nc1ccccc1)C(=O)Nc1ccccc1	5.4	-18.1%	-8.05%	-12.7%	-10.9%	-4.25%
CCCCOC(=O)OCCOCCOC(=O)OC(C)C(=O)OCCCC (stereo unspecified)	-16.9	-22.4%	-10.2%	-21.3%	1.7%	10.8%
CCCC1(C)COC(C)(CCC)OC1 (stereo unspecified)	-31.6	-8.3%	-17.9%	-34.4%	-16.9%	-0.45%
CC(=O)OCCOCNC(=S)N/N=C(\C)c1cccs1	10.3	-13.6%	4.8%	34.1%	4.3%	-8.95%
CCCCCC(C)(C)O	7.6	-6.55%	-3.9%	-40.9%	4.75%	-4.75%
COc1cc(Cl)ccc1NC(=O)Oc1ccc(-c2ccccc2)cc1Cl	65.8	99.5% (active)	99.5% (active)	99% (active)	99.2% (active)	99.4% (active)
COC1=CC(=C(\C#N)c2ccc(Cl)cc2)/C=CC/1=N/O	20.1	11.6%	3.85%	-7.25%	5.75%	21.9%
O=C1SCC(O)=C1/C=N/Nc1nc2ccccc2o1	-11.9	6.45%	27.1%	31.7%	13.2%	12.3%
CCCCCCCCCCCCCCCCNC(=O)C(C)O (stereo unspecified)	23.9	3.2%	17.2%	-13.9%	7.7%	30.4%
CCCOc1cc2c(cc1C(C)(C)c1ccccc1)OCO2	-16.9	-18.6%	-12.7%	-27.9%	-3.5%	-15.4%
COC(=O)C(=O)Cc1cccc(OC(C)=O)c1C(=O)OC	8.55	6.4%	6.6%	-94%	9.35%	2.6%
Cc1cc(=O)[nH]c(NN2C(Cl)C(=O)C2c2ccc(Cl)cc2)n1 (stereo unspecified)	10.6	7.45%	4.2%	-7.9%	8%	-18.4%
Cc1cccc(N=Nc2ccc(O)c(CN(C)C)c2)c1	-17	8.9%	-0.35%	-5.5%	29.1%	20.2%
CCCC(C)(C)O	2.15	9.15%	22.1%	-21.3%	10.4%	-3.65%
